Laboratory results published in PubChem BioAssay AID687041 (Broad Institute, 2013).
Measured potencies and affinities stand elsewhere.

test: endogenous miR-122 level reduction, dose response, orthogonal assay for miR-122 inhibitor project, cell-based, Huh7, RT-qPCR, dry powder (AID 687041); details: Huh7 miR-122 level, 48 h; series mostly up to 35 µM; relative miR-122 level (fraction of control): at the top concentration;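 active = compounds lowering miR-122 whose fitted half-maximal concentration is at most twice the top tested dose; inconclusive = flat fit with moderate reduction, or poor fit quality; inactive = the rest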

Relative miR-122 level (fraction of control), inactive:
Cc1cc(C)c(S(=O)(=O)NC(C)C)c(C)c1-n1cnnn1 1.17
Cc1cc(S(=O)(=O)NC2CCCCC2)c(C)s1 1.16
CCCCNS(=O)(=O)c1ccc2nc(-c3cccnc3)cc(C(=O)NC(C)CC)c2c1 (stereo not given) 0.978
COc1ccc(C)cc1NS(=O)(=O)c1ccc2c(c1)N(C)CCO2 0.687
Cc1cc(C)c(S(=O)(=O)NC2CC3CCC2C3)c(C)c1 (stereo not given) 0.851
CCOc1cc(C)c(S(=O)(=O)NC2CCCCC2)cc1C 0.676
O=S(=O)(Nc1cccc2[nH]ncc12)c1ccc(F)c2ncccc12 0.846
Cc1cccc(NS(=O)(=O)c2cc3c(cc2C)NC(=O)CO3)c1 0.95
Nc1c(S(=O)(=O)c2cccs2)c2nc3ccccc3nc2n1Cc1ccccc1 0.7
COc1cc(C)c(C(C)C)cc1S(=O)(=O)n1cnc(C)c1 0.792
Cc1ccc(NS(=O)(=O)c2cc(C(=O)NCc3ccccn3)ccc2Cl)cc1C 0.985
CCOc1ccc(C)cc1S(=O)(=O)NC1CCCCC1 0.698
CN1C(=O)c2cccc3c(S(=O)(=O)NCCc4ccccc4)ccc1c23 0.827
O=C(Nc1ccc(N2CCOCC2)c(S(=O)(=O)Nc2cc(Cl)ccc2Cl)c1)c1cccnc1 1.07
COC(=O)c1cc(S(=O)(=O)Nc2cc(OC)cc(OC)c2)cn1C 0.972
CCOc1ccccc1N1CCN(C(=O)c2cccc(-c3ccc(O)cc3)c2)CC1 0.555
COc1cccc(N2CCN(C(=O)c3oc4ccccc4c3NC(=O)CCc3cc(OC)no3)CC2)c1 0.682
O=S(=O)(c1ccc2c(c1)CCCN2)N1CCC[C@@H]2CCCC[C@H]21 0.549
CCN(CC)C(=O)CN(c1cc2c(cc1OC)oc1ccccc12)S(=O)(=O)c1ccccc1 0.384
Cc1cc(C)c(C)c(S(=O)(=O)NC2CCCCC2)c1C 0.685
Cc1ccc(C)c(S(=O)(=O)Nc2ccc(-n3cnnn3)cc2)c1 0.901
Cc1ccc(C(C)C)cc1S(=O)(=O)Nc1cccnc1 1.21
COc1ccc(S(=O)(=O)Nc2ccc(OC(F)F)cc2)c2cccnc12 1.16
O=C(Nc1ccc2ccccc2c1)c1ccc(Cl)cc1Cl 2.03
Cc1ccc(C)c(S(=O)(=O)Nc2ccc3cn[nH]c3c2)c1 0.908
COc1ccc(S(=O)(=O)NCCN2CCOCC2)c2ccccc12 0.954
Cc1cc(Cl)c(Cl)cc1S(=O)(=O)NCCCn1ccnc1 0.911
Cc1ccc(C(=O)C2Oc3ccccc3C3CC(c4ccc(C)cc4)=NN23)cc1 (stereo not given) 0.992
Cc1cc(C(C)(C)C)cc(S(=O)(=O)NCCO)c1C 1.22
COc1ccc(C(C)(C)C)cc1S(=O)(=O)NCC1CCCO1 (stereo not given) 0.947
